# ± gives the standard deviation.
# T1: HaloTag-ATRX ADD domain (163-292)
# T1 chain: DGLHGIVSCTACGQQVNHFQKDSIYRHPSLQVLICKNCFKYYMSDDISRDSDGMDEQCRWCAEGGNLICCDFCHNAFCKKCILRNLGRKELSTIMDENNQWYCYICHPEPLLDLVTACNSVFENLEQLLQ
# Experiments:
# Experiment in all cases: peptide microarray binding signal (635 nm), min-max normalized on array (fraction of array maximum); higher = stronger binding
# Conditions in all cases: peptide region: H2B 17-29
# [1] = target: T1, HaloTag-ATRX ADD domain (163-292)
# Method: (§1)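 Histone 13-mer peptides were synthesized as cellulose conjugates with a C-terminal 20-atom PEG linker and printed in triplicate on nitrocellulose. The sequence given is the unmodified backbone; PTMs (Kme1/2/3, Kac, Sph/Tph, Rme/Rme2a/Rme2s, Rcit) are listed in the label and the 'peptide modifications' condition. Slides were probed at 4 °C for 1 h with biotin-labelled (HQ)5-HaloTag reader fusions (ATRX-ADD, ING2-PHD) then streptavidin-Alexa647, or with rabbit histone antibodies then anti-rabbit Alexa647. The mean 635 nm signal of the triplicate spots was scaled 0-1 between the lowest and highest values on each array.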
# [2] = target: HaloTag-ING2 PHD (mouse Ing2 200-280)
# Method: as §1
# [3] = target: anti-H3K4me3 antibody ab8580
# Method: as §1
# [4] = target: anti-H3K9me3 antibody ab8898
# Method: as §1
# [5] = peptide modifications: H2BK23ac H2BK27ac, binder concentration: 1:2,000 dilution
# [6] = peptide modifications: H2BK23ac H2BK27ac, binder concentration: 1:10,000 dilution
# [7] = peptide modifications: H2BK23ac H2BK28ac, binder concentration: 1:2,000 dilution
# [8] = peptide modifications: H2BK23ac H2BK28ac, binder concentration: 1:10,000 dilution
# [9] = peptide modifications: H2BK23ac, binder concentration: 1:2,000 dilution
# [10] = peptide modifications: H2BK23ac, binder concentration: 1:10,000 dilution
# [11] = peptide modifications: H2BK24ac H2BK27ac H2BK28ac, binder concentration: 1:2,000 dilution
# [12] = peptide modifications: H2BK24ac H2BK27ac H2BK28ac, binder concentration: 1:10,000 dilution
# [13] = peptide modifications: H2BK24ac H2BK27ac, binder concentration: 1:2,000 dilution
# [14] = peptide modifications: H2BK24ac H2BK27ac, binder concentration: 1:10,000 dilution
# [15] = peptide modifications: H2BK24ac H2BK28ac, binder concentration: 1:2,000 dilution
# [16] = peptide modifications: H2BK24ac H2BK28ac, binder concentration: 1:10,000 dilution
# [17] = peptide modifications: H2BK24ac, binder concentration: 1:2,000 dilution
# [18] = peptide modifications: H2BK24ac, binder concentration: 1:10,000 dilution
# [19] = peptide modifications: H2BK27ac H2BK28ac, binder concentration: 1:2,000 dilution
# [20] = peptide modifications: H2BK27ac H2BK28ac, binder concentration: 1:10,000 dilution
# [21] = peptide modifications: H2BK27ac, binder concentration: 1:2,000 dilution
# [22] = peptide modifications: H2BK27ac, binder concentration: 1:10,000 dilution
# [23] = peptide modifications: H2BK28ac, binder concentration: 1:2,000 dilution
# [24] = peptide modifications: H2BK28ac, binder concentration: 1:10,000 dilution
binder,measurement,setting,value
AVTKAQKKDGKKR [H2B 17-29 A V T K A Q Kac K D G Kac K R],peptide microarray binding signal,"[1]; peptide modifications: H2BK23ac H2BK27ac, binder concentration: 50 nM",0.0053 ± 0.00061
same,peptide microarray binding signal,"[1]; peptide modifications: H2BK23ac H2BK27ac, binder concentration: 500 nM",0.00781 ± 0.00049
same,peptide microarray binding signal,"[2]; peptide modifications: H2BK23ac H2BK27ac, binder concentration: 10 nM",0.00722 ± 0.00015
same,peptide microarray binding signal,"[2]; peptide modifications: H2BK23ac H2BK27ac, binder concentration: 100 nM",0.00751 ± 0.001
same,peptide microarray binding signal,[3]; [5],0.0021 ± 0.00039
same,peptide microarray binding signal,[3]; [6],0.000856 ± 8.9e-06
same,peptide microarray binding signal,[4]; [5],0.000604 ± 2e-05
same,peptide microarray binding signal,[4]; [6],0.000923 ± 9.6e-06
AVTKAQKKDGKKR [H2B 17-29 A V T K A Q Kac K D G K Kac R],peptide microarray binding signal,"[1]; peptide modifications: H2BK23ac H2BK28ac, binder concentration: 50 nM",0.00348 ± 0.00011
same,peptide microarray binding signal,"[1]; peptide modifications: H2BK23ac H2BK28ac, binder concentration: 500 nM",0.00929 ± 0.00055
same,peptide microarray binding signal,"[2]; peptide modifications: H2BK23ac H2BK28ac, binder concentration: 10 nM",0.00442 ± 0.00046
same,peptide microarray binding signal,"[2]; peptide modifications: H2BK23ac H2BK28ac, binder concentration: 100 nM",0.00312 ± 0.00011
same,peptide microarray binding signal,[3]; [7],0.002 ± 0.00012
same,peptide microarray binding signal,[3]; [8],0.000799 ± 8.3e-06
same,peptide microarray binding signal,[4]; [7],0.000529 ± 1.3e-05
same,peptide microarray binding signal,[4]; [8],0.000634
AVTKAQKKDGKKR [H2B 17-29 A V T K A Q Kac K D G K K R],peptide microarray binding signal,"[1]; peptide modifications: H2BK23ac, binder concentration: 50 nM",0.00376 ± 0.00013
same,peptide microarray binding signal,"[1]; peptide modifications: H2BK23ac, binder concentration: 500 nM",0.00514 ± 0.0009
same,peptide microarray binding signal,"[2]; peptide modifications: H2BK23ac, binder concentration: 10 nM",0.00424 ± 9.6e-05
same,peptide microarray binding signal,"[2]; peptide modifications: H2BK23ac, binder concentration: 100 nM",0.00666 ± 0.00022
same,peptide microarray binding signal,[3]; [9],0.00051 ± 9.7e-05
same,peptide microarray binding signal,[3]; [10],0.000742
same,peptide microarray binding signal,[4]; [9],0.000498 ± 3.6e-05
same,peptide microarray binding signal,[4]; [10],0.00104 ± 1.1e-05
AVTKAQKKDGKKR [H2B 17-29 A V T K A Q K Kac D G Kac Kac R],peptide microarray binding signal,"[1]; peptide modifications: H2BK24ac H2BK27ac H2BK28ac, binder concentration: 50 nM",0.00295 ± 3.3e-05
same,peptide microarray binding signal,"[1]; peptide modifications: H2BK24ac H2BK27ac H2BK28ac, binder concentration: 500 nM",0.00638 ± 0.0005
same,peptide microarray binding signal,"[2]; peptide modifications: H2BK24ac H2BK27ac H2BK28ac, binder concentration: 10 nM",0.0037 ± 7.9e-05
same,peptide microarray binding signal,"[2]; peptide modifications: H2BK24ac H2BK27ac H2BK28ac, binder concentration: 100 nM",0.00716 ± 0.00073
same,peptide microarray binding signal,[3]; [11],0.000944 ± 5.4e-05
same,peptide microarray binding signal,[3]; [12],0.00108
same,peptide microarray binding signal,[4]; [11],0.000634 ± 9.9e-06
same,peptide microarray binding signal,[4]; [12],0.00098 ± 3e-05
AVTKAQKKDGKKR [H2B 17-29 A V T K A Q K Kac D G Kac K R],peptide microarray binding signal,"[1]; peptide modifications: H2BK24ac H2BK27ac, binder concentration: 50 nM",0.00238 ± 4.6e-05
same,peptide microarray binding signal,"[1]; peptide modifications: H2BK24ac H2BK27ac, binder concentration: 500 nM",0.0059 ± 0.00037
same,peptide microarray binding signal,"[2]; peptide modifications: H2BK24ac H2BK27ac, binder concentration: 10 nM",0.00197 ± 4.6e-05
same,peptide microarray binding signal,"[2]; peptide modifications: H2BK24ac H2BK27ac, binder concentration: 100 nM",0.00177 ± 6.2e-05
same,peptide microarray binding signal,[3]; [13],0.00138 ± 0.0002
same,peptide microarray binding signal,[3]; [14],0.000685 ± 7.2e-06
same,peptide microarray binding signal,[4]; [13],0.000227 ± 4.1e-06
same,peptide microarray binding signal,[4]; [14],0.000346 ± 3.8e-06
AVTKAQKKDGKKR [H2B 17-29 A V T K A Q K Kac D G K Kac R],peptide microarray binding signal,"[1]; peptide modifications: H2BK24ac H2BK28ac, binder concentration: 50 nM",0.00524 ± 0.00097
same,peptide microarray binding signal,"[1]; peptide modifications: H2BK24ac H2BK28ac, binder concentration: 500 nM",0.00786 ± 0.0018
same,peptide microarray binding signal,"[2]; peptide modifications: H2BK24ac H2BK28ac, binder concentration: 10 nM",0.00412 ± 0.00017
same,peptide microarray binding signal,"[2]; peptide modifications: H2BK24ac H2BK28ac, binder concentration: 100 nM",0.00432 ± 0.00035
same,peptide microarray binding signal,[3]; [15],0.00034 ± 3.1e-05
same,peptide microarray binding signal,[3]; [16],0.00131 ± 5.7e-05
same,peptide microarray binding signal,[4]; [15],0.000695 ± 4.4e-05
same,peptide microarray binding signal,[4]; [16],0.000519 ± 5.6e-06
AVTKAQKKDGKKR [H2B 17-29 A V T K A Q K Kac D G K K R],peptide microarray binding signal,"[1]; peptide modifications: H2BK24ac, binder concentration: 50 nM",0.00295 ± 0.00019
same,peptide microarray binding signal,"[1]; peptide modifications: H2BK24ac, binder concentration: 500 nM",0.00762 ± 0.00062
same,peptide microarray binding signal,"[2]; peptide modifications: H2BK24ac, binder concentration: 10 nM",0.00609 ± 0.00052
same,peptide microarray binding signal,"[2]; peptide modifications: H2BK24ac, binder concentration: 100 nM",0.0283 ± 0.032
same,peptide microarray binding signal,[3]; [17],0.0013 ± 8.9e-05
same,peptide microarray binding signal,[3]; [18],0.000742
same,peptide microarray binding signal,[4]; [17],0.000347 ± 3.5e-06
same,peptide microarray binding signal,[4]; [18],0.000577 ± 6.2e-06
AVTKAQKKDGKKR [H2B 17-29 A V T K A Q K K D G Kac Kac R],peptide microarray binding signal,"[1]; peptide modifications: H2BK27ac H2BK28ac, binder concentration: 50 nM",0.0047 ± 0.00043
same,peptide microarray binding signal,"[1]; peptide modifications: H2BK27ac H2BK28ac, binder concentration: 500 nM",0.00386 ± 0.00024
same,peptide microarray binding signal,"[2]; peptide modifications: H2BK27ac H2BK28ac, binder concentration: 10 nM",0.00418 ± 6.5e-05
same,peptide microarray binding signal,"[2]; peptide modifications: H2BK27ac H2BK28ac, binder concentration: 100 nM",0.00276 ± 0.00023
same,peptide microarray binding signal,[3]; [19],0.00017 ± 5.6e-06
same,peptide microarray binding signal,[3]; [20],0.00114 ± 1.2e-05
same,peptide microarray binding signal,[4]; [19],0.000544 ± 3e-05
same,peptide microarray binding signal,[4]; [20],0.0011 ± 4e-05
AVTKAQKKDGKKR [H2B 17-29 A V T K A Q K K D G Kac K R],peptide microarray binding signal,"[1]; peptide modifications: H2BK27ac, binder concentration: 50 nM",0.00248 ± 9e-05
same,peptide microarray binding signal,"[1]; peptide modifications: H2BK27ac, binder concentration: 500 nM",0.00624 ± 0.00045
same,peptide microarray binding signal,"[2]; peptide modifications: H2BK27ac, binder concentration: 10 nM",0.00185 ± 3.3e-05
same,peptide microarray binding signal,"[2]; peptide modifications: H2BK27ac, binder concentration: 100 nM",0.00149 ± 4.1e-05
same,peptide microarray binding signal,[3]; [21],0.00126 ± 4.4e-05
same,peptide microarray binding signal,[3]; [22],0.000913 ± 1.6e-05
same,peptide microarray binding signal,[4]; [21],0.000302 ± 3.1e-06
same,peptide microarray binding signal,[4]; [22],0.000404 ± 4.4e-06
AVTKAQKKDGKKR [H2B 17-29 A V T K A Q K K D G K Kac R],peptide microarray binding signal,"[1]; peptide modifications: H2BK28ac, binder concentration: 50 nM",0.00194 ± 4.1e-05
same,peptide microarray binding signal,"[1]; peptide modifications: H2BK28ac, binder concentration: 500 nM",0.00486 ± 0.00024
same,peptide microarray binding signal,"[2]; peptide modifications: H2BK28ac, binder concentration: 10 nM",0.00209 ± 2.4e-05
same,peptide microarray binding signal,"[2]; peptide modifications: H2BK28ac, binder concentration: 100 nM",0.00142 ± 1.5e-05
same,peptide microarray binding signal,[3]; [23],0.000396 ± 7e-06
same,peptide microarray binding signal,[3]; [24],0.000628 ± 6.7e-06
same,peptide microarray binding signal,[4]; [23],0.000166 ± 3.6e-06
same,peptide microarray binding signal,[4]; [24],0.000346 ± 3.8e-06
